These results are taken from the supplement of paper PMC4166925.

± gives the standard deviation of the averaged measurements. The full ranking holds about 33,000 sequences; the median of “E-score (dimensionless, -0.5 to 0.5)” is about -0.046, and the highest 2% start at about 0.36. Shown is part of a subset that was picked to be rich in the highest values.
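Note: protein at 200 nM in PBS on universal double-stranded arrays.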

For the assay, the system named is T1, SpTbr T-box DNA-binding domain (GST fusion).
T1 sequence: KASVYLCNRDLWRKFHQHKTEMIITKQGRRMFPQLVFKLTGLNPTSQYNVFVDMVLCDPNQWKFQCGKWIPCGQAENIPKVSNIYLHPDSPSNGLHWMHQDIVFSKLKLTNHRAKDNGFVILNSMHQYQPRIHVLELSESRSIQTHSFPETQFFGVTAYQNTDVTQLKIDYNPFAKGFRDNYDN
The assay can be described thus: PBM E-score of 8-mer (E-score (dimensionless, -0.5 to 0.5)); Tbr is Tbrain of the sea star Patiria miniata (Pm) or the sea urchin Strongylocentrotus purpuratus (Sp); higher = stronger binding preference. As to conditions: the construct has about 5 more residues each side. As to the method: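 Universal protein-binding microarray (Agilent AMADID 016060, 60-bp probes with a 35-bp variable region) incubated with 200 nM GST-fused Strongylocentrotus purpuratus Tbr T-box DNA-binding domain (residues 362-554) in PBS pH 7.5. Scored for every ungapped 8-mer (given with its reverse complement) as E-score (range -0.5 to 0.5; >0.45 counts as bound) and Z-score of median probe intensity. Two replicate arrays (datasets 1 and 2).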
As for CGTTGACA, the “PBM E-score of 8-mer” value came out at 0.414 ± 0.0098.
The figure for AGATTAGC is 0.0489 ± 0.043; for CGTTAACA it is 0.4129 ± 0.0026; for AACCTTTC it is -0.0391 ± 0.099.
The result for CAAGTGTC reads 0.351 ± 0.012; that for ACGATCTC, 0.0369 ± 0.034.
The result for ATGCAGAG reads -0.18 ± 0.023; that for AACCTTGC, 0.00568 ± 0.0057.
CACACCCG: the “PBM E-score of 8-mer” value turned out to be 0.448 ± 0.016.
The result for GGTGAAAA reads 0.126 ± 0.095.
As to TACGTTCA, the “PBM E-score of 8-mer” value is -0.0963 ± 0.066.
The figure for ACGGTGAT is 0.115 ± 0.028; for CACGCAGA it is 0.0713 ± 0.028.
The figure for ATGTCAGA is -0.15 ± 0.011; for AGAGGTGA it is 0.298 ± 0.023.
On to AGTCCTGG, for which the “PBM E-score of 8-mer” value was -0.262 ± 0.021.
The figure for AAACCTAG is 0.0536 ± 0.035; for CTCTGGGC it is -0.112 ± 0.012; for GACCCGTA it is -0.0138 ± 0.012.
The result for GTAGATAA reads -0.151 ± 0.039.
The figure for CACAGGTC is 0.198 ± 0.045; for CTCGCAAG it is 0.204 ± 0.032.
With GTTGTCGA, the “PBM E-score of 8-mer” value was determined as 0.271 ± 0.0066.
The figure for CACACTGA is 0.235 ± 0.0071; for ACGGTGTG it is 0.3578 ± 0.0014; for AACTTTCG it is 0.00917 ± 0.0092.
The result for CGCGCGAG reads 0.304 ± 0.036; that for AACTAATG, -0.0496 ± 0.012.
The figure for CACCTCAA is 0.375 ± 0.024; for ACGCCAAC it is 0.144 ± 0.021; for GGGGGTGA it is 0.289 ± 0.03.
With ACTGGACC, the “PBM E-score of 8-mer” value worked out at -0.203 ± 0.069.
The result for CGTGTTAA reads 0.409 ± 0.0099; that for ATCAAGAA, -0.219 ± 0.094; that for ACTCGACA, 0.24 ± 0.029.
The result for GAACAAAA reads -0.0265 ± 0.017; that for GAAGTAAA, -0.281 ± 0.027; that for TACGACCA, -0.249 ± 0.12.
The figure for ACCGCTGC is 0.0922 ± 0.006; for CGTGATAA it is 0.27 ± 0.036.
For the sequence AACTGTGC, the “PBM E-score of 8-mer” value is -0.0399 ± 0.045.
The figure for CCGTGTGA is 0.381 ± 0.017; for ACGTATGC it is 0.0191 ± 0.0035; for CGTTAGCA it is 0.37 ± 0.0046.
Take CGACTGAC: the “PBM E-score of 8-mer” value is 0.0364 ± 0.013.
Turning to GAACCTTA, the “PBM E-score of 8-mer” value came to -0.0824 ± 0.12.
AACGCCAT: the “PBM E-score of 8-mer” value is 0.199 ± 0.029.
The result for ACACCTGA reads 0.4627 ± 0.0023; that for GTGGTGCA, 0.0312 ± 0.0088; that for CTGCCAAC, 0.0901 ± 0.035.
The result for AAGCGCGG reads 0.136 ± 0.063; that for ACGCCCAT, 0.0516 ± 0.054; that for ATGAGAAA, -0.221 ± 0.031.
The figure for TGGGTGAA is -0.137 ± 0.0066; for AGAAGACA it is 0.0347 ± 0.065.
With GGTACTAC, the “PBM E-score of 8-mer” value came out at -0.3 ± 0.033.
On to AAAGGTCC, for which the “PBM E-score of 8-mer” value amounted to 0.0265 ± 0.0014.
The figure for CGCGAACC is 0.375 ± 0.013; for GGATGACC it is 0.103 ± 0.0083.
For the sequence ATGTCTAG, the “PBM E-score of 8-mer” value is -0.0188 ± 0.02.
The result for GTTCATCA reads 0.0211 ± 0.0087; that for ATGACACA, 0.327 ± 0.033.
Take CACCTCTA: the “PBM E-score of 8-mer” value was found to be 0.416 ± 0.0043.
The result for CACCTCCG reads 0.4516 ± 0.0039; that for GAACCTGC, -0.126 ± 0.13.
The figure for GACAACAA is 0.215 ± 0.015; for AGACCTTC it is -0.26 ± 0.016; for AACCTAGC it is -0.0309 ± 0.0034.
As for CACTTCAC, the “PBM E-score of 8-mer” value turned out to be 0.39 ± 0.0097.
As for AGCACTCA, the “PBM E-score of 8-mer” value was 0.079 ± 0.03.
The result for AGCGAACG reads 0.0538 ± 0.025; that for TACACCCA, 0.105 ± 0.011; that for ACACCTAA, 0.4637 ± 0.0015.
Take GGAGGTGA: the “PBM E-score of 8-mer” value was 0.374 ± 0.035.
Consider CGCACTTA, for which the “PBM E-score of 8-mer” value was 0.329 ± 0.0023.
The figure for GGGTGTAC is -0.0335 ± 0.078; for CACCTCCA it is 0.3876 ± 0.00048; for CATTCGCG it is 0.389 ± 0.0059.
The result for AGCTGTGA reads 0.393 ± 0.0083; that for AAGGTGGT, 0.247 ± 0.033; that for GTGAGAAC, 0.4469 ± 0.0042.
The result for CCTGCTAA reads 0.269 ± 0.031; that for ACACACCA, 0.287 ± 0.013.
Consider CAACGGTC, for which the “PBM E-score of 8-mer” value turned out to be 0.11 ± 0.036.
The figure for GAGTGCCA is 0.20475 ± 0.00018; for ATCACCTC it is 0.387 ± 0.0097.
Regarding ATGCTTCG, the “PBM E-score of 8-mer” value was 0.0174 ± 0.071.
GGCGGCCA: the “PBM E-score of 8-mer” value was -0.156 ± 0.03.
The figure for CACACATG is 0.383 ± 0.021; for CGGCGTGC it is 0.00958 ± 0.15; for ACTGACAC it is 0.349 ± 0.011.
The result for AACTTAAT reads -0.0641 ± 0.021.
The figure for ACTCATAA is -0.0942 ± 0.0043.
In the case of AAACCTGA, the “PBM E-score of 8-mer” value was found to be -0.00426 ± 0.071.
As to GCAAACCC, the “PBM E-score of 8-mer” value was determined as -0.0464 ± 0.01.
The result for AATCGCGT reads 0.194 ± 0.039; that for CTGTGTGC, 0.000685 ± 0.012.
Regarding GAGTGTGA, the “PBM E-score of 8-mer” value came to 0.478 ± 0.0052.
The figure for ATGTCATA is -0.202 ± 0.0053; for AACACCAA it is 0.356 ± 0.012; for AGCTATTG it is -0.0351 ± 0.028.
In the case of ACACATCG, the “PBM E-score of 8-mer” value stood at 0.394 ± 0.014.
The result for TGCGACAA reads 0.271 ± 0.022; that for AAGGTGTG, 0.4816 ± 0.0018; that for GCATTCTA, -0.293 ± 0.06.
The figure for GCCACCTA is 0.285 ± 0.036.
In the case of ATCGACAA, the “PBM E-score of 8-mer” value is 0.213 ± 0.0072.
The result for ATTGTCGC reads 0.263 ± 0.028.
The figure for ACTGTCTG is 0.126 ± 0.021.
In the case of GACCTCGC, the “PBM E-score of 8-mer” value amounted to 0.0532 ± 0.0042.
The figure for GCCAATCC is -0.0232 ± 0.048.
The result for GCCTCACA reads 0.292 ± 0.0099.
